# Source: PubChem BioAssay AID1159580 (chemical genetic matrix, 2015)
# Several values for one entry are separate records, joined by “and”; a condition that tells them apart may be missing. Equal entries are not always repeated. Screen size: about 5,500 compounds; about 2,000 (36%) were called active. Roughly 18% stayed inconclusive and do not appear here. No stated cut-off is given here; in the data, active means normalized growth mostly below about 0.91 (no sharp cut-off); inconclusive means no clear call, values can overlap the other calls; inactive means mostly above about 0.92. Some of the results follow. Some compounds were tested as several samples or in several runs, with calls that do not always agree.
# Test: chemical genetic growth profiling, strain panel (AID 1159580);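 further: tested at 20 µM; growth read once vehicle control cultures reached saturation at 30 °C; 1 = growth at the plate median or of vehicle wells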
# Settings: S. cerevisiae deletion strains, growth OD
smiles,measurement,setting,value
O=c1c(O)c(-c2ccc(O)c(O)c2)oc2cc(O)cc(O)c12,normalized growth,"locus YAL013W, strain DEP1, stronger effect = lower value",0.973 (inactive) and 0.979 (inactive)
same,normalized growth,"locus YAL021C, strain ccr4, stronger effect = lower value",0.659 (active)
same,normalized growth,"locus YAL026C, strain drs2, stronger effect = lower value",0.782 (active)
same,normalized growth,"locus YAL030W, strain snc1, stronger effect = lower value",0.94 (inactive)
same,normalized growth,"locus YAL040C, strain CLN3, stronger effect = lower value",1.07 (inactive)
same,normalized growth,"locus YBL061C, strain skt5, stronger effect = lower value",0.832 (active)
same,normalized growth,"locus YBR009C, strain hhf1, stronger effect = lower value",0.919 (inactive)
same,normalized growth,"locus YBR021W, strain FUR4, stronger effect = lower value",0.992 (inactive)
same,normalized growth,"locus YBR023C, strain chs3, stronger effect = lower value",0.778 (active)
same,normalized growth,"locus YBR171W, strain sec66, stronger effect = lower value",0.997 (inactive)
same,normalized growth,"locus YBR229C, strain ROT2, stronger effect = lower value",0.993 (inactive)
same,normalized growth,"locus YBR231C, strain swc5, stronger effect = lower value",0.767 (active)
same,normalized growth,"locus YBR279W, strain paf1, stronger effect = lower value",0.848 (active)
same,normalized growth,"locus YCL011C, strain gbp2, stronger effect = lower value",0.847 (active)
same,normalized growth,"locus YCL016C, strain dcc1, stronger effect = lower value",0.877 (active)
same,normalized growth,"locus YCL029C, strain bik1, stronger effect = lower value",0.982 (inactive)
same,normalized growth,"locus YCL061C, strain MRC1 (second series), stronger effect = lower value",0.996 (inactive)
same,normalized growth,"locus YCL069W, strain vba3, stronger effect = lower value",0.92 (active)
same,normalized growth,"locus YCR088W, strain abp1, stronger effect = lower value",0.993 (inactive)
same,normalized growth,"locus YDL005C, strain med2, stronger effect = lower value",0.992 (inactive)
same,normalized growth,"locus YDL035C, strain GPR1, stronger effect = lower value",0.906 (inactive)
same,normalized growth,"locus YDL040C, strain nat1, stronger effect = lower value",0.974 (inactive)
same,normalized growth,"locus YDL074C, strain BRE1, stronger effect = lower value",0.848 (inactive)
same,normalized growth,"locus YDL101C, strain DUN1, stronger effect = lower value",0.98 (inactive)
same,normalized growth,"locus YDL134C, strain PPH21, stronger effect = lower value",0.932 (inactive)
same,normalized growth,"locus YDL185W, strain tfp1, stronger effect = lower value",1.01 (inactive)
same,normalized growth,"locus YDL192W, strain arf1, stronger effect = lower value",0.958 (inactive)
same,normalized growth,"locus YDR001C, strain nth1, stronger effect = lower value",0.988 (inactive)
same,normalized growth,"locus YDR069C, strain doa4, stronger effect = lower value",0.728 (active)
same,normalized growth,"locus YDR101C, strain arx1, stronger effect = lower value",1.02 (inactive)
same,normalized growth,"locus YDR137W, strain rgp1, stronger effect = lower value",0.897 (inactive)
same,normalized growth,"locus YDR150W, strain NUM1, stronger effect = lower value",0.978 (inactive)
same,normalized growth,"locus YDR159W, strain sac3, stronger effect = lower value",0.974 (inactive)
same,normalized growth,"locus YDR162C, strain NBP2, stronger effect = lower value",0.908 (inactive)
same,normalized growth,"locus YDR195W, strain ref2",1.04 (inactive)
same,normalized growth,"locus YDR297W, strain sur2, stronger effect = lower value",0.899 (active)
same,normalized growth,"locus YDR318W, strain mcm21, stronger effect = lower value",0.967 (inactive)
same,normalized growth,"locus YDR334W, strain swr1, stronger effect = lower value",0.855 (active)
same,normalized growth,"locus YDR335W, strain msn5, stronger effect = lower value",0.828 (active)
same,normalized growth,"locus YDR363W, strain ESC2, stronger effect = lower value",1.01 (inactive)
same,normalized growth,"locus YDR388W, stronger effect = lower value",0.943 (inactive)
same,normalized growth,"locus YDR392W, strain spt3, stronger effect = lower value",0.781 (inactive)
same,normalized growth,"locus YDR502C, strain sam2, stronger effect = lower value",0.955 (inactive)
same,normalized growth,"locus YEL003W, strain gim4, stronger effect = lower value",0.879 (active)
same,normalized growth,"locus YEL037C, strain rad23, stronger effect = lower value",0.885 (active)
same,normalized growth,"locus YEL061C, strain CIN8 (second series), stronger effect = lower value",0.963 (inactive)
same,normalized growth,"locus YEL061C, strain CIN8, stronger effect = lower value",0.946 (inactive)
same,normalized growth,"locus YER002W, strain NOP16, stronger effect = lower value",1 (inactive)
same,normalized growth,"locus YER015W, strain faa2, stronger effect = lower value",0.817 (active)
same,normalized growth,"locus YER016W, strain bim1, stronger effect = lower value",0.911 (active)
same,normalized growth,"locus YER110C, stronger effect = lower value",1.04 (inactive)
same,normalized growth,"locus YER111C, strain swi4, stronger effect = lower value",0.895 (active)
same,normalized growth,"locus YER155C, strain BEM2 (second series), stronger effect = lower value",0.899 (inactive)
same,normalized growth,"locus YER155C, strain BEM2, stronger effect = lower value",1.02 (inactive)
same,normalized growth,"locus YER167W, strain BCK2, stronger effect = lower value",0.976 (inactive)
same,normalized growth,"locus YFR010W, strain ubp6, stronger effect = lower value",0.9 (active)
same,normalized growth,"locus YGL078C, strain dbp3, stronger effect = lower value",0.999 (inactive)
same,normalized growth,"locus YGL086W, strain mad1, stronger effect = lower value",0.915 (active)
same,normalized growth,"locus YGL167C, strain pmr1, stronger effect = lower value",0.977 (inactive)
same,normalized growth,"locus YGL173C, strain kem1, stronger effect = lower value",0.826 (active)
same,normalized growth,"locus YGL227W, strain vid30, stronger effect = lower value",1 (inactive)
same,normalized growth,"locus YGL240W, strain doc1, stronger effect = lower value",0.997 (inactive)
same,normalized growth,"locus YGL248W, strain PDE1, stronger effect = lower value",0.928 (inactive)
same,normalized growth,"locus YGL253W, strain hxk2, stronger effect = lower value",0.83 (active)
same,normalized growth,"locus YGR078C, strain PAC10, stronger effect = lower value",0.887 (inactive) and 0.991 (inactive)
same,normalized growth,"locus YGR135W, strain pre9, stronger effect = lower value",0.91 (inactive)
same,normalized growth,"locus YGR229C, strain SMI1, stronger effect = lower value",0.542 (active) and 0.965 (inactive)
same,normalized growth,"locus YGR252W, strain gcn5, stronger effect = lower value",0.804 (inactive)
same,normalized growth,"locus YHR013C, strain ard1, stronger effect = lower value",0.796 (active)
same,normalized growth,"locus YHR027C, strain rpn1, stronger effect = lower value",0.807 (active)
same,normalized growth,"locus YHR030C, strain SLT2, stronger effect = lower value",0.951 (inactive) and 0.997 (inactive)
same,normalized growth,"locus YHR079C, strain IRE1 (second series), stronger effect = lower value",1.02 (inactive)
same,normalized growth,"locus YHR079C, strain IRE1, stronger effect = lower value",0.981 (inactive)
same,normalized growth,"locus YHR094C, strain hxt1, stronger effect = lower value",1.04 (inactive)
same,normalized growth,"locus YHR129C, strain ARP1, stronger effect = lower value",0.926 (inactive)
same,normalized growth,"locus YHR142W, strain chs7, stronger effect = lower value",0.735 (active)
same,normalized growth,"locus YHR200W, strain rpn10, stronger effect = lower value",0.941 (inactive)
same,normalized growth,"locus YIL066C, strain RNR3, stronger effect = lower value",0.882 (inactive)
same,normalized growth,"locus YIL073C, strain SPO22, stronger effect = lower value",0.854 (inactive)
same,normalized growth,"locus YIL125W, strain kgd1, stronger effect = lower value",1 (inactive)
same,normalized growth,"locus YIR030C, strain dcg1, stronger effect = lower value",1.03 (inactive)
same,normalized growth,"locus YJL092W, strain hpr5, stronger effect = lower value",0.955 (inactive)
same,normalized growth,"locus YJL095W, strain BCK1 (second series), stronger effect = lower value",0.858 (active)
same,normalized growth,"locus YJL095W, strain BCK1, stronger effect = lower value",0.773 (active) and 0.993 (inactive)
same,normalized growth,"locus YJL115W, strain asf1, stronger effect = lower value",0.962 (inactive)
same,normalized growth,"locus YJL129C, strain trk1, stronger effect = lower value",0.913 (inactive)
same,normalized growth,"locus YJL134W, strain LCB3, stronger effect = lower value",0.988 (inactive)
same,normalized growth,"locus YJL154C, strain vps35, stronger effect = lower value",0.985 (inactive)
same,normalized growth,"locus YJL164C, strain tpk1, stronger effect = lower value",0.868 (active)
same,normalized growth,"locus YJL166W, strain qcr8, stronger effect = lower value",0.913 (inactive)
same,normalized growth,"locus YJL168C, strain set2, stronger effect = lower value",1.02 (inactive)
same,normalized growth,"locus YJL187C, strain SWE1 (second series), stronger effect = lower value",0.895 (inactive)
same,normalized growth,"locus YJR043C, strain POL32, stronger effect = lower value",0.905 (inactive)
same,normalized growth,"locus YJR066W, strain TOR1, stronger effect = lower value",0.931 (inactive)
same,normalized growth,"locus YJR075W, strain HOC1, stronger effect = lower value",0.982 (inactive) and 0.99 (inactive)
